Measured values as given in PubChem BioAssay.
Calls of active or inactive are those of the source.

Columns and labels:
[1] = binders of probe aFSTL3 on microarray, primary screen, stem cell growth factor project, biochemical, small-molecule microarray, fluorescence 635/667 (AID 1064); details: higher = more signal;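 note: measures binding of the biotinylated anti-FSTL3 antibody to printed compounds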
[2] = binders from COS7 lysate, DM2A8 probe, primary screen, torsin A project, cell lysate, small-molecule microarray, fluorescence 635/667 (AID 1065); details: higher = more signal, COS7 lysate expressing mutant human TOR1A
[3] = binders of probe aFGF2 on microarray, primary screen, stem cell growth factor project, biochemical, small-molecule microarray, fluorescence 635/667 (AID 1067); details: higher = more signal;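 note: measures binding of biotinylated aFGF2 protein to printed compounds on slides; z-score merges feature fluorescence and signal-to-noise across triplicate slides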
[4] = binders of probe aFGF10 on microarray, primary screen, stem cell growth factor project, biochemical, small-molecule microarray, fluorescence 635/667 (AID 1071); details: higher = more signal;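 note: score merges 667 nm spot intensity and signal to noise from triplicate slides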
[5] = target: Neurogenic locus notch homolog protein 2 (Homo sapiens) (UniProt Q04721); assay: Notch2 binders on small-molecule microarrays, primary screen, biochemical, small-molecule microarray, 635 nm fluorescence, stem cell growth factors (AID 1073); details: Notch2 binding, higher = more signal
Neurogenic locus notch homolog protein 2 (Homo sapiens), sequence (Q04721 whole entry, looked up, canonical isoform): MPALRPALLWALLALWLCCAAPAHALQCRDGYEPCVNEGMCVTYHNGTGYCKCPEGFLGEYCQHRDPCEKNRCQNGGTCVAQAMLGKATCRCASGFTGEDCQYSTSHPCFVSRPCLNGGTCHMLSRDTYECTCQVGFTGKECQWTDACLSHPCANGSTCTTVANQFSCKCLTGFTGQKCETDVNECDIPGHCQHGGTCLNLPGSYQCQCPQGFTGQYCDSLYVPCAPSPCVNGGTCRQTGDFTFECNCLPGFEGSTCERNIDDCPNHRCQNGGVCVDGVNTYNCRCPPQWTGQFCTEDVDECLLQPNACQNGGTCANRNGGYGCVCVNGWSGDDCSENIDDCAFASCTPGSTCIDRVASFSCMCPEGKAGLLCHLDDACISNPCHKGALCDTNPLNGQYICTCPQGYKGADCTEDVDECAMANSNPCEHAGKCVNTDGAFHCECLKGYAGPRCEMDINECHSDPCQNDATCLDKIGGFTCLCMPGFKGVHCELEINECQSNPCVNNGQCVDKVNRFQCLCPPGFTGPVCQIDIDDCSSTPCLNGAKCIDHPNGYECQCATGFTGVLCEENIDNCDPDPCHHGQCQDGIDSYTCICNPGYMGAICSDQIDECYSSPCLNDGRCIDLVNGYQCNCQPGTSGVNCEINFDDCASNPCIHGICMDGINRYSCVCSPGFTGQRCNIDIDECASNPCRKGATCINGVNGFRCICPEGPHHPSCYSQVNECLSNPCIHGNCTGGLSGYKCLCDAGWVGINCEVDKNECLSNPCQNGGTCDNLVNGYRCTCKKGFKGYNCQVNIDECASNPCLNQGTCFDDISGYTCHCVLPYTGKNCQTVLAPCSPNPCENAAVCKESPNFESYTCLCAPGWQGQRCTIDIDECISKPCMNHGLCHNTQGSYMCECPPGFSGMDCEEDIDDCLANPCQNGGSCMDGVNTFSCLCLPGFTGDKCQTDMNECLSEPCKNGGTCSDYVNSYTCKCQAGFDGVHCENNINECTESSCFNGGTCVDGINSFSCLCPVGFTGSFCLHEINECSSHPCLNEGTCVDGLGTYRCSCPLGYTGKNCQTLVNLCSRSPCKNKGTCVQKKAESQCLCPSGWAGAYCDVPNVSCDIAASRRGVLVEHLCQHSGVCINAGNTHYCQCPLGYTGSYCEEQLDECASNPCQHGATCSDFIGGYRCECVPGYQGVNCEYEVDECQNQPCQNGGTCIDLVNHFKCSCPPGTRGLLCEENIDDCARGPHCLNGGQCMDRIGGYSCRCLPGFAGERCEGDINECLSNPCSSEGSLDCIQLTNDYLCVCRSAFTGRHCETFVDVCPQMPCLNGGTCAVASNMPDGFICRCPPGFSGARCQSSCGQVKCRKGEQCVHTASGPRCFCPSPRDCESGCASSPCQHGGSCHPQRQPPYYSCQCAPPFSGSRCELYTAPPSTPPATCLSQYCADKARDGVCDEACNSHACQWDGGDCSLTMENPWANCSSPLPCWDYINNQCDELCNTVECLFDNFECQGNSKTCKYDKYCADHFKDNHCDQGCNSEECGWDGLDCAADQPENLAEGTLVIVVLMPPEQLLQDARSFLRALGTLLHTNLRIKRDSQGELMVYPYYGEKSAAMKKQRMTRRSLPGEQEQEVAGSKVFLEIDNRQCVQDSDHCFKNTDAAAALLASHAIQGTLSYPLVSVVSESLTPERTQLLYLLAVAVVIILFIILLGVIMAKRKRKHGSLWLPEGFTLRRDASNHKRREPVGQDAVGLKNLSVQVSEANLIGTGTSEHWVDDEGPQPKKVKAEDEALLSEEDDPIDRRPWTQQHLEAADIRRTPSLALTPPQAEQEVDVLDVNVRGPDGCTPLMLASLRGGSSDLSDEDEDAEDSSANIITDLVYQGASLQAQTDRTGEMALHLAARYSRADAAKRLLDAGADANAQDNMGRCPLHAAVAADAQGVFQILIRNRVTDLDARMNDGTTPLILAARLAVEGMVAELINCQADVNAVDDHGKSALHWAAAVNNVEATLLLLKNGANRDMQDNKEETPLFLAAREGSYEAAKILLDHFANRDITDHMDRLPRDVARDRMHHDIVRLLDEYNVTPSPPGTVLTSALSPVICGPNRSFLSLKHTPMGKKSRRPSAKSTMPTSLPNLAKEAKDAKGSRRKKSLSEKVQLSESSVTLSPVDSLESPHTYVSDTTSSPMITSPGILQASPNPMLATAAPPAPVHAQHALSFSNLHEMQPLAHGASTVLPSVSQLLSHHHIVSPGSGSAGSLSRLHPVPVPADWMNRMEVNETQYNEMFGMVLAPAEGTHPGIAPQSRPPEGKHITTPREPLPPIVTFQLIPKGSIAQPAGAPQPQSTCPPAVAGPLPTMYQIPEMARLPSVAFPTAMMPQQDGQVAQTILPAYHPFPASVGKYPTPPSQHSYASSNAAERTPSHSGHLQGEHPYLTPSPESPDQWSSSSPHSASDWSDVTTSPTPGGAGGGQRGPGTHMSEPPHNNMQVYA

[6] = target: Pro-neuregulin-1, membrane-bound isoform (Homo sapiens) (UniProt Q02297); assay: NRG1 binders on small-molecule microarrays, primary screen, psychiatric disease protein project, biochemical, small-molecule microarray, fluorescence 635/667 (AID 1075); details: NRG1 binding, 635 nm fluorescence, higher = more signal;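 note: score combines 667 nm spot fluorescence with signal to noise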
Pro-neuregulin-1, membrane-bound isoform (Homo sapiens), sequence (Q02297 whole entry, looked up, the tested form may be a part, canonical isoform): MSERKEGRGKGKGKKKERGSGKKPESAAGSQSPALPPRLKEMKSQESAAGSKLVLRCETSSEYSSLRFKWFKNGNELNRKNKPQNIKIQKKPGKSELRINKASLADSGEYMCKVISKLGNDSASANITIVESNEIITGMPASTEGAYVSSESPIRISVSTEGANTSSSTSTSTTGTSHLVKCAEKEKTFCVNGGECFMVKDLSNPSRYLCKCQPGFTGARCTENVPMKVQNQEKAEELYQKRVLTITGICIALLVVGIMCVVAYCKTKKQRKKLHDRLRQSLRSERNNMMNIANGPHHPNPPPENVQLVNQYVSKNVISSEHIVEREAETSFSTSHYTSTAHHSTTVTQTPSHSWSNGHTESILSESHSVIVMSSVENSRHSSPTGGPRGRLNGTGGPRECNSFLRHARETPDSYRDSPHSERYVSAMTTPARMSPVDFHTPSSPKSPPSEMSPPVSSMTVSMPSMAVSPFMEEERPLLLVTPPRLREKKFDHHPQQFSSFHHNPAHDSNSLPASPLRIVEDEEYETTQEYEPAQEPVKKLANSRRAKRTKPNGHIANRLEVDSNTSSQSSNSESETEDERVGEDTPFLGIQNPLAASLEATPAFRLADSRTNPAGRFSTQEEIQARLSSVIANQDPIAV

[7] = system: Neuregulin-1 EGF-like domain; assay: binders of neuregulin-1 EGF-like domain, primary screen, biochemical, small-molecule microarray, 635 nm fluorescence (AID 1081); details: small-molecule microarray binding, higher = more signal;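 note: binding of the protein to compounds printed on small-molecule microarray slides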
[8] = FRG1 promoter luciferase signal modulators, primary screen, FRG1 inhibition for FSHD, cell-based, C2C12 myotubes, firefly/Renilla luciferase, luminescence (AID 1084); details: higher = more signal, called active from +8 up or from −8 down
[9] = binders of probe aFST on microarray, primary screen, stem cell growth factor project, biochemical, small-molecule microarray, fluorescence 635/667 (AID 1086); details: higher = more signal;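 note: score merges 667 nm fluorescence with signal-to-noise of each printed compound spot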
[10] = binders of probe aHhip on microarray, primary screen, stem cell growth factor project, biochemical, small-molecule microarray, fluorescence 635/667 (AID 1087); details: higher = more signal;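 note: score merges spot fluorescence at 667nm with spot signal to noise ratio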

SMILES	composite z-score [1]	composite z-score [2]	composite z-score [3]	composite z-score [4]	composite z-score [5]	composite z-score [6]	composite z-score [7]	z-score [8]	composite z-score [9]	composite z-score [10]
COc1ccc(CCNC(=O)[C@@H]2c3ccccc3C(=O)N(c3ccc(C)cn3)[C@H]2c2ccc(CO)cc2)cc1	1.18	-0.793	-0.189	-0.715	-1.85	-1.13	1.2	0.379 (inactive)	-0.57	-0.0994
CO[C@H]1O[C@H](CO)[C@@H](OC(=O)Nc2ccc(C#N)cc2)[C@H](OC(=O)c2cc3ccccc3[nH]2)[C@H]1OC(=O)c1cc2ccccc2[nH]1	0.0407	1.3	0.062	1.16	1.04	1.75	1.24	-1.79 (inactive)	0.462	-0.0645
COCCCNC(=O)[C@@]1(C)c2ccccc2C(=O)N(Cc2ccc(OC(F)(F)F)cc2)[C@H]1c1ccc(CO)cc1	0.729	-0.255	-0.116	-0.0476	-0.505	0.785	1.45	-2.6 (inactive)	0.153	0.213
CO[C@@H]1COC(=O)CC=C[C@@H](C)[C@@H]2C=C[C@@H](O)[C@@H](COC(=O)CC=C[C@H]1C)O2	-0.42	1.08	-0.0861	-0.251	-0.716	-0.688	-0.523	-0.969 (inactive)	-0.176	-0.16
CC(CCC(=O)OC[C@H]1O[C@H](C#Cc2ccccc2)C=C[C@@H]1Oc1ccc(C)cc1)=NOC[C@@H](O)COCc1ccco1	0.348	-2.21	0.0388	-3.02	-2.5	-0.837	-0.295	-0.948 (inactive)	-1.94	-0.389
CCOC(=O)C1=CCC(c2cc3ccccc3[nH]2)NC1 (stereo not given)	1.31	0.758	-0.0629	-0.355	0.476	0.963	1.13	4.17 (inactive)	0.77	-0.156
COc1ccc(COC(=O)NN=C2C[C@@H](O)[C@@H](O)[C@@H]3[C@@H]4C(=O)N(Cc5ccc6c(c5)OCO6)C(=O)[C@@H]4CC[C@@H]23)cc1	1.58	0.43	0.0203	-0.0669	-0.732	-0.424	0.146	-0.918 (inactive)	1.18	0.0722
COC(=O)[C@H](C)NC(=O)CCC1CC(OC(=O)NCc2ccc3c(c2)OCO3)CC2(CCCC(COC(=O)NCCOc3ccccc3)O2)O1 (stereo not given in full)	-0.426	0.898	-0.122	0.325	1.06	0.689	1.04	-0.503 (inactive)	0.91	-0.479
CCOC(=O)CCN1C(=O)[C@H]2[C@H]3[C@H](O)[C@H](O)CC(=NOC[C@@H](O)COCc4ccco4)[C@H]3CC[C@H]2C1=O	-0.528	-0.0277	-0.0996	0.483	0.722	0.035	0.148	0.122 (inactive)	0.132	0.28
CC(C)=CCCC(C)=CCON=C1C[C@@H](O)[C@@H](O)[C@@H]2[C@@H]3C(=O)N(C[C@@H]4CCCO4)C(=O)[C@@H]3CC[C@@H]12	-0.518	1	-0.134	0.84	0.449	0.614	1.08	-0.24 (inactive)	0.28	0.0749
CO[C@@H]1COC(=O)CC=C[C@@H](C)[C@H](OC)COC(=O)[C@H](COCc2ccccc2)NC(=O)CC=C[C@H]1C	0.0122	0.843	-0.0775	-0.0228	-0.0992	-0.673	-0.831	-0.886 (inactive)	-0.455	-0.0618
CC=CC1=C(CO)[C@H](O)[C@H]2O[C@H]2[C@H]1O	-0.659	0.253	-0.027	0.166	-0.0482	-0.157	0.583	-0.0975 (inactive)	-0.191	0.0881
CC(C)[Si]1(C(C)C)O[C@@H](c2ccccc2)c2cc(C3CC3)nc(-c3ccccc3)c21	-0.324	-0.598	-0.0494	-0.0526	0.0397	-0.234	-0.717	0.178 (inactive)	-0.0973	0.0274
COCCCNC(=O)[C@]1(CCC(=O)OC(C)(C)C)N=C(c2ccc(OCCCO)cc2)O[C@@H]1c1ccccc1N=[N+]=[N-]	0.0081	1.27	0.15	0.891	1.33	1.62	1.36	3.15 (inactive)	1.51	0.107
COC(=O)[C@@]1(Cc2ccc(OC)cc2)[C@H]2c3cc(C(=O)N4CCCC4)n(Cc4cc(F)c(F)c(F)c4)c3C[C@H]2CN1C(=O)c1ccccc1	2.91	1.05	0.746	1.19	1.82	1.62	1.19	-0.104 (inactive)	3.01	1.88
COC(=O)[C@@]1(Cc2ccc(F)cc2)[C@@H]2C(=CC(=O)[C@H]2CC(=O)C(=O)N(C)C)CN1C(=O)c1ccccc1	0.581	-0.293	0.293	0.663	1.71	1.49	1.36	-0.524 (inactive)	1.45	2.1
COC(=O)[C@H](C)NC(=O)CCC1CC(OC(=O)NCCc2ccc(F)cc2)CC2(CCCC(COC(=O)NCC(c3ccccc3)c3ccccc3)O2)O1 (stereo not given in full)	-0.342	-0.266	-0.124	0.462	1.29	0.846	1.2	1.38 (inactive)	0.107	-0.247
CCOc1ccc(N2C(=O)/C(=C/C=C/c3ccccc3OC)S(=O)(=O)C2c2cccc([N+](=O)[O-])c2)cc1 (stereo not given)	-0.0317	0.232	-0.0906	0.281	0.344	0.903	-0.142	-1.75 (inactive)	0.323	-0.515
C=CCN1C(=O)[C@]2(O[C@H](CCn3cc(CCO)nn3)[C@@H]([Si](C)(C)c3ccc(OC)cc3)[C@@H]2C)c2cc(N3CCOC3=O)ccc21	-0.0415	0.0421	-0.152	0.0622	-0.447	1.05	1.18	-3.36 (inactive)	-0.414	-0.261
COCCCNC(=O)[C@@]1(CCS(=O)(=O)c2ccccc2)N=C(c2ccc(OCCCO)cc2)O[C@H]1c1ccccc1	0.958	1.5	0.378	1.18	0.674	1.25	1.31	-1.23 (inactive)	0.56	2.04
Cn1cccc1C(O)C1C=CC2C(=O)NC(=O)C2N1Nc1ccccn1 (stereo not given)	-0.177	0.124	-0.179	-0.0312	0.359	0.782	0.371	1.63 (inactive)	0.339	0.0053
COC(=O)[C@H](C)NC(=O)CCC1CC(OC(=O)NCCc2ccc(F)cc2)CC2(CCCC(COC(=O)NCCc3ccc(Cl)cc3)O2)O1 (stereo not given in full)	-0.655	1.39	-0.0579	0.812	1.15	0.691	0.595	1.11 (inactive)	0.393	-0.0672
COC(=O)[C@@]1(Cc2ccc(F)cc2)[C@H]2c3cc(C(=O)N(C)C)n(Cc4ccc(OC)c(OC)c4)c3C[C@H]2CN1C(=O)c1ccccc1	0.257	-0.0565	0.184	0.551	1.56	0.641	1.44	0.619 (inactive)	0.169	0.402
CC(=O)O[C@H]1C2=C(C(=O)[C@@H]3O[C@@H]31)[C@H]1C(C)O[C@@H]2[C@@]23C(=O)[C@@H]4O[C@@H]4[C@@H](O)C2=CO[C@H](C)[C@@H]13 (stereo not given in full)	-0.295	0.16	-0.0314	0.226	0.166	-0.274	0.377	-1.07 (inactive)	-0.0354	-0.0645
CC(=O)OC[C@H]1O[C@H](CC=NOC[C@@H](C)[C@H](OCc2ccccc2)C(C)C)C=C[C@@H]1OC(C)=O	-0.0055	-0.141	-0.087	0.0055	-0.0224	-0.254	-0.712	0.183 (inactive)	-0.341	-0.0645
CC1(C)OCC(C(O)C2=CCCCC2=O)CO1 (stereo not given)	-0.495	0.547	-0.0607	0.54	0.214	0.366	0.979	0.119 (inactive)	0.753	0.065
CCN(CC)c1ccc(N2CC=CC34O[C@@H]5/C=C\CCC(C)OC(=O)C5[C@H]3C(=O)N(CCCO)[C@@H]4C2=O)cc1 (stereo not given in full)	0.678	0.215	-0.0766	0.408	-0.659	0.63	1.58	0.957 (inactive)	-0.444	-0.0237
